# High-throughput results as filed in PubChem BioAssay.
# In the library only some 1.2% were active in any assay of this set; here they are far more common.
# PI4K2A inh: qHTS for small molecular inhibitors of PI4K2A; Phosphatidylinositol 4-kinase type 2-alpha (Homo sapiens), Q9BTU6; purified PI4K2A, ADP-Glo luminescence, 1 h; active compounds read low; activity change, negative = inhibition, % at 76.9 µM; hit rate 0.13% among 420,000; in the data active = activity change below about -50%; inconclusive = mostly about -30% to -49%;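 also: -100% = wells without enzyme as full effect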
#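 In this quantitative HTS, ADP production by PI4K2A was quantified luminescently after 1 h at ambient temperature; 100 microM adenosine served as plate-quality control.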
# PGK inhibitor: qHTS Assay to Find Inhibitors of Phosphoglycerate Kinase; Phosphoglycerate kinase, glycosomal (Trypanosoma brucei brucei), P07378; hit rate 0.043% among 380,000; PGK/GAPDH coupled, Kinase-Glo luminescence, 60 min; Potency, µM (highest dose often 57.5 µM), without a hit: top-dose activity change, negative = inhibition, hits mostly inhibitors; also: potency is read from the fitted curve at half-maximal effect; nearly all actives have a fitted effect of over 60% in size
#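 Luminescent ATP detection (Kinase-Glo Plus) follows a 60-minute room-temperature incubation, with wells lacking PGK as controls. Buffer: 100 mM TEA (pH 7.6), 5 mM MgCl2, 0.01% Tween-20. Coupling enzyme GAPDH (100 nM final) supplies unstable 1,3-BPG in-well.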
# PI5P4K alpha inh: qHTS for Inhibitors of phosphatidylinositol 5-phosphate 4-kinase (PI5P4K). PI5P4Kalpha enzyme, ADP-Glo luminescence, 60 min; active compounds read low. max response, %. hit rate 1.2% among 330,000. AID 652105, 2013; active = max response of -50% or lower; inconclusive = between -30% and -50%; inactive = -30% or higher; also: value at the top dose of about 77 µM
#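 Controls without substrate or without enzyme flank wells where PI5P4Kalpha converts substrate using 5 microM ATP (final). Incubation lasts 60 minutes at room temperature; ADP formed is read by ADP-Glo luminescence.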
# KAT2A inh: qHTS Assay for Inhibitors of GCN5L2; Histone acetyltransferase KAT2A (Homo sapiens), Q92830; GCN5L2 HAT assay, ThioGlo1 CoA-SH fluorescence; Potency, µM (titrated, usually from 58.9 µM), for inactives: top-dose activity change, negative = inhibition, most hits filed as inhibitors; hit rate 0.21% among 390,000; AID 504327, 2011; also: potency is read from the fitted curve at half-maximal effect
#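 GCN5L2 (20nM final) in 50mM HEPES, 0.1mM EDTA pH 7.5, 0.01% Tween-20 was preincubated 15 min at room temperature with compound, then given ThioGlo1 (50uM), H3(1-25) peptide (75uM) and acetyl-CoA (70uM); CoA-thiol fluorescence (Ex340/Em540) was read at 0 and 20 min.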
# Pin1 inhibitor: qHTS Assay to Find Inhibitors of Pin1; Pin1 FP peptide displacement, HiFluor488, 10 min; Potency, µM (titrated, usually from 115 µM), without a hit: top-dose activity, negative = inhibition, most hits filed as inhibitors; hit rate 0.009% among 390,000; AID 504891, 2011; active = well fitted inhibition curve with a large enough effect in the polarisation, with a control signal flat, not every such curve was filed as active; inconclusive = small, poorly fitted or top-dose-only effect, or effect the other way, or a change in a side signal; inactive = no such curve, though single readings can be large or run the other way; the % refers to the polarisation; also: potency is read from the fitted curve at half-maximal effect
# Target sequence (Q13526 whole entry, looked up): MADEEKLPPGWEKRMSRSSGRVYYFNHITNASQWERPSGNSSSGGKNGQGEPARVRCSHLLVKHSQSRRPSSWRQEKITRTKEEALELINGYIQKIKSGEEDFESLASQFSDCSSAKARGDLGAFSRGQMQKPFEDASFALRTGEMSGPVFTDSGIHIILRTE
# GoLoco inh red: qHTS Assay for Inhibitors of RGS12 GoLoco Motif Activity (Red Fluorophore); Gai1:RGS12 GoLoco peptide FP, rhodamine, 10 min; Guanine nucleotide-binding protein G(i) subunit alpha-1 (Homo sapiens), P63096; AID 880, 2007; Potency, µM (highest dose often 61.6 µM), without a hit: at the highest dose activity, negative = inhibition, hits mostly inhibitors; hit rate 0.44% among 230,000; active = well fitted inhibition curve with a large enough effect, not every such curve was filed as active; inactive = no such curve, though single readings can be large or run the other way; also: potency is read from the fitted curve at half-maximal effect; nearly all actives have a fitted effect of over 30% in size
# Target sequence (P63096 whole entry, looked up): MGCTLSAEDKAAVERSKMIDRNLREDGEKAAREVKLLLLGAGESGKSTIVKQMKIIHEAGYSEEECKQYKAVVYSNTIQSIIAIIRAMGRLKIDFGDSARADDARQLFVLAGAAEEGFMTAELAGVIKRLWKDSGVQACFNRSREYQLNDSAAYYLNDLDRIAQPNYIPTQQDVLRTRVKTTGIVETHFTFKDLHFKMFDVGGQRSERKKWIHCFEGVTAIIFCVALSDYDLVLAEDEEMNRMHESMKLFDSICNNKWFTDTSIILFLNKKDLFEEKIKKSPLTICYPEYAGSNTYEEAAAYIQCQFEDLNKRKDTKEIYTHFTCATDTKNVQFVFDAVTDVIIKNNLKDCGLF
# ADP-Glo counter: qHTS for Inhibitors of PI5P4K: ADP-Glo counter assay. shares compounds with PI5P4K alpha inh. ADP-Glo detection counter-screen, luciferase luminescence, no enzyme. Potency, µM (highest dose often 76.9 µM), without a hit: top-dose activity change, negative = inhibition, usual class: inhibitors. 1,100 tested, under 10 active. AID 743285, 2014
# An asterisk follows results filed as active; i = inactive; ? = inconclusive; . = not tested or not shown. Unless noted, calls follow the shape of the dose curve; as a rule, active = well fitted curve in the direction sought with a large enough effect; inconclusive = small, poorly fitted or top-dose-only effect, or another doubt; inactive = no such curve, though single readings can be large; an effect the other way counts as inactive or inconclusive. Unless noted, % is scaled to controls: 0 for no effect and ±100 for the full control effect.
SMILES,PI4K2A inh,PGK inhibitor,PI5P4K alpha inh,KAT2A inh,Pin1 inhibitor,GoLoco inh red,ADP-Glo counter
Cc1nc2ccccc2nc1OCC(=O)NCc1ccc2c(c1)OCO2,-20,-3%,-62*,-5%,33%,3%,-14%
COc1ccc2nc(N3C(=O)C(O)=C(C(=O)c4ccco4)C3c3ccccc3OC)sc2c1 (stereo unspecified),0,-1%,-5,-21%,1%,.,.
c1coc(-c2ccc3nncn3c2)c1,?,.,-73*,.,.,.,-13%
CCN(C(=O)COC(=O)CCOc1ccccc1C)c1c(N)n(Cc2ccccc2)c(=O)[nH]c1=O,8,-5%,1,.,6%,.,.
Cc1ccc(-c2[nH]ncc2/C=N/n2c(COc3ccccc3)nc3ccccc3c2=O)cc1,3,-7%,1,27%,1%,6%,.
O=C(Oc1ccc(F)cc1)c1ccc2c(=O)n3c(nc2c1)CCC3,-17,4%,-29,-13%,-2%,.,.
O=C(Nc1ccccc1Cl)c1ccc2nccnc2c1,-15,-5%,-27,-2%,?,.,-5%
CCCCNC(=O)c1cc(-c2ccccc2)sc1N,-2,.,?,.,.,.,.
CN(C)C(=S)NCc1ccccc1,-11,-1%,-54*,-13%,0%,-6%,-7%
Cc1ccc2c(c1)N(CC(=O)N1CCOCC1)C(=O)C(C)O2 (stereo unspecified),3,7%,0,-3%,-1%,.,.
COC(=O)c1ccc(OC(=O)c2ccc(OCc3c(C)noc3C)c(OC)c2)cc1,.,.,.,3%,.,-2%,.
Cc1ccc(C)c2[nH]c(=O)c(CCNC(=O)c3ccc(S(=O)(=O)N4CCOCC4)cc3)cc12,2,-10%,-57*,-8%,5%,.,-7%
Cc1ccc(S(=O)(=O)/N=C2/NC(=O)/C(=C\c3ccccc3)S2)cc1,-3,-6%,-18,?,-22%,.,.
CCOc1ccccc1NC(=O)c1c(NC(=O)CCC(=O)O)sc2c1CCCCC2,1,-6%,-10,-3%,-14%,5%,0%
Cc1ccc(N=c2oc3cc(O)ccc3cc2C(N)=O)cc1,-4,-5%,-52*,-20%,?,.,-2%
O=C(c1ccc(S(=O)(=O)c2ccc(F)cc2)c([N+](=O)[O-])c1)N1CCCCCC1,2,6%,-2,0%,-3%,1%,.
Cc1nn(-c2nc3ccccc3[nH]2)c(=O)c2ccccc12,-81*,?,-60*,-4%,0%,7%,?
Cc1ccc([N+](=O)[O-])cc1Nc1nc(N2CCOCC2)nc(N2CCOCC2)n1,3,-14%,-74*,-5%,-5%,4%,-3%
O=C(Nc1ccc2nc(-c3cccs3)c(-c3cccs3)nc2c1)N1CCCC1,.,.,.,.,-1%,.,.
CCOC(=O)C1=C(C)N(CCCC(=O)O)C(=O)NC1c1ccccc1OS(=O)(=O)c1ccc([N+](=O)[O-])cc1 (stereo unspecified),1,-1%,?,.,-5%,.,.
COc1ccccc1CNc1ncc(-c2ccccc2)n1C,6,-4%,3,-1%,-5%,.,.
CN(Cc1ccccc1)C(=O)c1nc[nH]c1C(=O)N1CCc2ccccc2C1,-1,5%,-1,0%,-2%,.,.
